According to PubChem BioAssay (NCATS):
Values without a mark were called inactive. Calls of active or inactive are those of the source. Calls follow the shape of the dose curve; as a rule, active = well fitted inhibition curve with a large enough effect; inconclusive = small, poorly fitted or top-dose-only effect; inactive = flat fitted curve, though single readings scatter.

The compounds below were run against Luciferin 4-monooxygenase (Photinus pyralis) (UniProt P08659) (assay: Primary firefly luciferase (FLuc) qHTS assay for identification of artifact compounds. (AID 1845220; also: nearly all actives have a fitted effect of over 60% in size;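 as to activity change, negative = inhibition: plate controls were DMSO vehicle for no effect and no enzyme for full effect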)). Conditions: purified firefly luciferase, luminescence, 5 min; series mostly up to 54.1 µM; activity change, negative = inhibition: at the top concentration.
In short: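 Titrated compounds were incubated 15 min at RT, protected from light, with luciferin and ATP at 10 uM; reaction started with 10 nM FLuc, luminescence imaged at 5 min, and concentration-response fitted by Hill equation.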

Row | SMILES | outcome | activity change, negative = inhibition
1 | NC1(c2ccc(NC(=O)c3ccnc(-c4cc(C(=O)O)ccn4)c3)cc2)CC1 | inactive | –
2 | O=C(O)c1cccc(C(=O)CCC2OC(n3cnc4c(=O)[nH]cnc43)C(O)C2O)c1 (stereo unspecified) | – | 2.52% [at 25.7 µM]
3 | COc1cc(O)cc(O[C@@H]2O[C@H](CO)[C@@H](O[C@@H]3OC[C@](O)(CO)[C@H]3O)[C@H](O)[C@H]2O)c1OC | inactive [at 25.7 µM] | –
4 | CS(=O)(=O)c1ccccc1N1CCN(c2nc3c(c(=O)[nH]2)CSCC3)CC1 | inactive | –
5 | Nc1nc(COC(=O)c2ccc([N+](=O)[O-])cc2)nc(Nc2ccccc2)n1 | – | -11%
6 | CC(=O)O[C@@H]1[C@H](O[C@@H]2OC[C@](O)(CO)[C@H]2O)[C@@H](O[C@@H]2O[C@@H](C)[C@H](O)[C@@H](O[C@@H]3O[C@H](CO)[C@@H](O)[C@H](O)[C@H]3O)[C@H]2O)[C@H](OC(=O)[C@]23CCC(C)(C)C[C@H]2C2=CCC4[C@@]5(C)C[C@H](O)[C@H](O[C@@H]6O[C@H](C(=O)O)[C@@H](O)[C@H](O)[C@H]6O)[C@@](C)(C(=O)O)C5CC[C@@]4(C)[C@]2(C)CC3)O[C@@H]1C (stereo partly specified) | inactive [at 11.6 µM] | –
7 | C=C(C(=O)O)C1CC(OC(=O)CC(C)CC)C2(C)CCCC(=C)C2C1 (stereo unspecified) | – | -5.91%
8 | OC[C@H]1O[C@@H](OC[C@H]2O[C@@H](OCc3ccccc3)[C@H](O)[C@@H](O)[C@@H]2O)[C@H](O)[C@@H](O)[C@@H]1O | – | 4.37% [at 25.7 µM]
9 | C=C1C[C@H](O)[C@@H](O)[C@@]2(C)C1[C@@H](O)[C@H]1OC(=O)C3[C@@H](C)[C@@H](O)[C@H](O)C2[C@]31C (stereo partly specified) | – | -2.26%
10 | C=C1CC2C(C)(CCC(=O)O)C(C(C)(C)O)CCC2(C)C2(C(=O)OC)C(=O)C(C)(O)C(=O)C12C (stereo unspecified) | – | -15.5% [at 25.7 µM]
11 | COC(=O)C1(O)C(OC(C)=O)CCC2C3(CC(c4ccoc4)OC3=O)C(C)=CCC21C(=O)OC (stereo unspecified) | – | 0.831% [at 25.7 µM]
12 | C[C@@H]1O[C@@H](O[C@H]2[C@@H]3C=CO[C@@H](O[C@@H]4O[C@H](CO)[C@@H](O)[C@H](O)[C@H]4O)[C@@H]3[C@@]3(CO)O[C@@H]23)[C@H](O)[C@H](O)[C@H]1OC(=O)/C=C/c1ccc(O)cc1 | – | -8.31% [at 25.7 µM]
13 | CCC(=O)OCC(=O)[C@@]1(OC(=O)CC)[C@@H](C)C[C@H]2[C@@H]3CCC4=CC(=O)C=C[C@]4(C)[C@@]3(F)[C@@H](O)C[C@@]21C | – | -2.92%
14 | OC[C@@]1(O)CO[C@H](OC[C@H]2O[C@@H](OCCc3ccccc3)[C@H](O)[C@@H](O)[C@@H]2O)[C@@H]1O | – | 2.41% [at 25.7 µM]
15 | Cc1c(Cc2ccc3ccccc3n2)c2cc(F)ccc2n1CC(=O)O | inactive | –
16 | C=C1CCC2(OC1)OC1CC3C4CC=C5CC(O)CC(O[C@@H]6OC[C@H](OC(=O)C(O)C(C)CC)[C@H](O)[C@H]6O[C@@H]6O[C@@H](C)[C@H](O)[C@@H](O)[C@H]6O)C5(C)C4CCC3(C)C1C2C (stereo partly specified) | – | 0.354% [at 11.6 µM]
17 | C[C@H](/C=C/[C@@]1(O)[C@H](C)CC(=O)CC1(C)C)O[C@@H]1O[C@H](CO[C@@H]2OC[C@@H](O)[C@H](O)[C@H]2O)[C@@H](O)[C@H](O)[C@H]1O | – | 1.38% [at 25.7 µM]
18 | C[C@@H]1C[C@@H](O)[C@@]2(CO)C(CO)=CCC[C@@H]2[C@@]12C[C@@H](c1ccoc1)OC2=O | – | 0.393%
19 | CC1(C)CC[C@]2(C(=O)O)CC[C@]3(C)C(=CCC4[C@@]5(C)CC[C@H](O[C@H]6O[C@H](C(=O)O)[C@@H](O)[C@H](O[C@@H]7O[C@H](CO)[C@H](O)[C@H](O)[C@H]7O)[C@H]6O)C(C)(C)C5CC[C@]43C)[C@@H]2C1 (stereo partly specified) | – | 1.03% [at 11.6 µM]
20 | C=CC(C)(O)CC/C=C(\C)C1CC=C(C)C(=O)O1 (stereo unspecified) | inactive | –
21 | COc1cc(C(CO)C(OC2OC(CO)C(O)C(O)C2O)c2ccc(O)c(OC)c2)ccc1O (stereo unspecified) | – | 1.05% [at 25.7 µM]
22 | CC12CC(O)C(O)C=C1c1cc(O)cc(O)c1C(=O)O2 (stereo unspecified) | inactive | –
23 | C[C@]1(OC(=O)/C=C\c2ccc(O)cc2)C[C@@H](O)[C@]2(O)C=CO[C@@H](O[C@@H]3O[C@H](CO)[C@@H](O)[C@H](O)[C@H]3O)C12 (stereo partly specified) | – | -1.56% [at 25.7 µM]
24 | CCCCNc1nc(N)c2[nH]c(=O)n(Cc3ccc(OCCN(C)C)nc3)c2n1 | – | 4.63%
25 | COc1cc(/C=C/C(=O)O[C@H]2C[C@@H]3C(C(=O)O)=CO[C@@H](O[C@@H]4O[C@H](CO)[C@@H](O)[C@H](O)[C@H]4O)[C@@H]3[C@H]2C)ccc1O | – | 2.45% [at 25.7 µM]
26 | COC1OC(=O)C2=C1C1(C)CCCC(C)(C)C1CC2O (stereo unspecified) | inactive | –
